Potency data for 31 compounds are collected here from PubChem BioAssay (Tox21).

“And” between values parts separate entries of the source, which are not always exact repeats. Equal values may be shown once. Results filed as inconclusive are left out. Some compounds were tested as several samples or in several runs, with calls that do not always agree. The source made the active and inactive calls. Unless noted, the call rests on the fitted dose curve; in most records, active means well fitted curve in the direction sought with a large enough effect in the repeat runs; inconclusive means weak or mixed curves; inactive means no such curve, though single readings can be large; an effect the other way counts as inactive or inconclusive.

Assay [1] is described as follows: qHTS assay to identify small molecule antagonists of the peroxisome proliferator-activated receptor delta (PPARd) signaling pathway - cell viability counter screen (AID 743213). Further: nearly all actives have a fitted effect of over 50% in size. Further: potency means the concentration at half of the fitted maximal effect. The method in brief:
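Cytotoxicity counter screen: CellTiter-Glo luminescence read 30 min after addition, in the same wells as the reporter assay. There, PPARd UAS-bla HEK293H cells (3000/well) were treated 17 h at 37 C with compound and 300 nM L165041.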

In assay [2] the target is Bile acid receptor (Homo sapiens) (UniProt Q96RI1). In words: qHTS assay to identify small molecule antagonists of the farnesoid-X-receptor (FXR) signaling pathway (AID 743217; active means well fitted inhibition curve with a large enough effect in the signal ratio in the repeat runs, not every such curve was filed as active; the % refers to the signal ratio; further: potency means the concentration at half of the fitted maximal effect). The essentials:
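GeneBLAzer FXR-UAS-bla HEK 293T, CDCA-stimulated (50 uM final). Compound treatment 16 h, 37 °C. Detection: beta-lactamase cleavage of B/G FRET substrate, fluorescence.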

The nature of assay [3]: qHTS assay to identify small molecule agonists of the farnesoid-X-receptor (FXR) signaling pathway - cell viability counter screen (AID 743218). Further: nearly all actives have a fitted effect of over 45% in size. Further: potency means the concentration at half of the fitted maximal effect. The method in brief:
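Parallel cytotoxicity test: compound-treated (16 h, 37 C) HEK 293T FXR-bla reporter cells were lysed with CellTiter-Glo and luminescence recorded.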

The target of assay [4] is Bile acid receptor (Homo sapiens) (UniProt Q96RI1). As to the kind of experiment: qHTS assay to identify small molecule agonists of the farnesoid-X-receptor (FXR) signaling pathway (AID 743220; active means well fitted activation curve with a large enough effect in the signal ratio in the repeat runs, not every such curve was filed as active; the % refers to the signal ratio). The method in brief: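 Beta-lactamase reporter under UAS control in GeneBLAzer FXR HEK 293T cells (5000/well) measured with LiveBLAzer FRET substrate after 2 h at room temperature. Compound exposure lasted 16 h at 37C.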

Assay [5] can be described thus: qHTS assay to identify small molecule antagonists of the farnesoid-X-receptor (FXR) signaling pathway - cell viability counter screen (AID 743221; active means well fitted cell-killing curve with a large enough effect in the repeat runs, not every such curve was filed as active; further: nearly all actives have a fitted effect of over 50% in size; further: potency means the concentration at half of the fitted maximal effect). The method in brief:
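GeneBLAzer FXR-UAS-bla HEK 293T cells, compound plus chenodeoxycholic acid (50 uM final), 16 h at 37 C. CellTiter-Glo added to the same wells after the beta-lactamase read; luminescence read after 30 min at room temperature as viability.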

The target of assay [6] is Vitamin D3 receptor (Homo sapiens) (UniProt P11473). As to the kind of experiment: qHTS assay to identify small molecule agonists of the vitamin D receptor (VDR) signaling pathway (AID 743222; calls by dose curve; further: potency means the concentration at half of the fitted maximal effect). The method in brief: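 In VDR-bla cells, compound-induced beta-lactamase expression is quantified by FRET substrate fluorescence. Treatment lasts 16 h at 37C; substrate develops 2 h at room temperature.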

The target is the same in assay [7]. In words: qHTS assay to identify small molecule antagonists of the vitamin D receptor (VDR) signaling pathway (AID 743223; active means well fitted inhibition curve with a large enough effect in the signal ratio in the repeat runs, not every such curve was filed as active; the % refers to the signal ratio). The essentials: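 VDR-bla cells were treated with compound plus 3 nM final 1alpha,25-dihydroxyvitamin D3 for 16 h at 37C. Beta-lactamase reporter read by B/G FRET substrate fluorescence after 2 h at room temperature. qHTS format.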
Assay [8] in a line: qHTS assay to identify small molecule agonists of the vitamin D receptor (VDR) signaling pathway - cell viability counter screen (AID 743224). Further: nearly all actives have a fitted effect of over 50% in size. Further: potency means the concentration at half of the fitted maximal effect. The essentials: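 Plated VDR-bla cells (4 h, 37C) received compound, incubated 16 h, then LiveBLAzer substrate 2 h RT; CellTiter-Glo added afterwards, luminescence read at 30 min.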
Assay [9] deals with Peroxisome proliferator-activated receptor delta (Homo sapiens) (UniProt Q03181). As to the kind of experiment: qHTS assay to identify small molecule antagonists of the peroxisome proliferator-activated receptor delta (PPARd) signaling pathway (AID 743215; active means well fitted inhibition curve with a large enough effect in the signal ratio in the repeat runs, not every such curve was filed as active; the % refers to the signal ratio;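 further: cells stimulated with agonist L165041 at 300 nM final during compound exposure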; further: potency means the concentration at half of the fitted maximal effect). The method in brief: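 HEK293H UAS-bla, PPARd; agonist L165041 300 nM final with cpd in DMSO; 37 C 17 h; FRET substrate, RT 2 h; fluorescence intensity.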
Sequence of Peroxisome proliferator-activated receptor delta (Homo sapiens) (Q03181 whole entry, looked up): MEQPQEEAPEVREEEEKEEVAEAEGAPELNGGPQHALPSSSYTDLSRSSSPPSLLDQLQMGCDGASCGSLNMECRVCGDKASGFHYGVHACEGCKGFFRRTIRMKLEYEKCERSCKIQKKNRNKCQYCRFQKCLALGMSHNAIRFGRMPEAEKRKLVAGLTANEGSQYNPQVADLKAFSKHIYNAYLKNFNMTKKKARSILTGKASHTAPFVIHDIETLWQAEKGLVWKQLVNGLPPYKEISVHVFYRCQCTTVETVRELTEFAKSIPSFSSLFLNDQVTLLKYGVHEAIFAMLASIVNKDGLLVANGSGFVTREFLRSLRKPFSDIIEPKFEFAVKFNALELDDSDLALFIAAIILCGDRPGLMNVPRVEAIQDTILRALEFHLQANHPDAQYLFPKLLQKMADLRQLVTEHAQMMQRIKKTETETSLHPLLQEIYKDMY

Sequence of Vitamin D3 receptor (Homo sapiens) (P11473 whole entry, looked up): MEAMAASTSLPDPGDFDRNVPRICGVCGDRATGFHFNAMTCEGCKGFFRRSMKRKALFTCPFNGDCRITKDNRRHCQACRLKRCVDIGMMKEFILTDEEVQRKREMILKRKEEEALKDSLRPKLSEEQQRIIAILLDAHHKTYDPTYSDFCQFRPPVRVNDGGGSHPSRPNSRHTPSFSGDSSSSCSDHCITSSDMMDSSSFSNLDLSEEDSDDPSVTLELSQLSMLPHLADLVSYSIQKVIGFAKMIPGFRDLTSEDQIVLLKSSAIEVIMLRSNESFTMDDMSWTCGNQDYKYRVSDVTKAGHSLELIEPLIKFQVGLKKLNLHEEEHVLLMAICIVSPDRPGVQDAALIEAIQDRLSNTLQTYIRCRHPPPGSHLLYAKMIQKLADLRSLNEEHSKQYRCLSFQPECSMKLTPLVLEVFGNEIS
Sequence of Bile acid receptor (Homo sapiens) (Q96RI1 whole entry, looked up): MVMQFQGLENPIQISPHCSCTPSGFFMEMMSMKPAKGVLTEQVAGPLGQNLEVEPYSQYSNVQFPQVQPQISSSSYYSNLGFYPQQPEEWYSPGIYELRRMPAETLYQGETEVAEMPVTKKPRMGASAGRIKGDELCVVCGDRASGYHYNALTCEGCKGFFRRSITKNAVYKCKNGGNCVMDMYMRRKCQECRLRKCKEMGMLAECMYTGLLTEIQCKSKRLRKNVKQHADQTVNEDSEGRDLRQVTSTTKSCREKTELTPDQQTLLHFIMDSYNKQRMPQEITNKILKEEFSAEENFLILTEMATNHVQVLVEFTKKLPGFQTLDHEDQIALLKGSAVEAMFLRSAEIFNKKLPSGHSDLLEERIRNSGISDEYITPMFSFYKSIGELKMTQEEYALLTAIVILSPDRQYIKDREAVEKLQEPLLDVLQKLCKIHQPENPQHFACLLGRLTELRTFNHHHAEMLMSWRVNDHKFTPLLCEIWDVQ

For `COC(c1ccccc1)(c1ccccc1)[C@H](Oc1nc(C)cc(C)n1)C(=O)O`, the Potency result in assay [1], in assay [2], in [3], in assay [4], in [5] and in [6] was “inactive” in each case. The Potency entry in assay [7] and in assay [8] was “inactive” in each case.

As for `COc1ccc(CCN(C)CCCC(C#N)(c2ccc(OC)c(OC)c2)C(C)C)cc1OC` (centres undefined), the Potency result in [1], in [3] and in assay [5] was “inactive” throughout.

For `c1ccc2c(c1)-c1cccc3c1c-2cc1ccccc13`, the Potency entry in assay [1], in [9], in assay [3], in assay [5] and in assay [8] was “inactive” throughout.

Take `CCCCC(CC)COC(=O)CC(C(=O)OCC(CC)CCCC)S(=O)(=O)O` (centres undefined): the Potency was 15.5 µM (active) in [1]; 52.9 µM (active) and 43.6 µM (active) in [3]; 43.6 µM (active) in [5]; 42 µM (active) and 43.6 µM (active) in assay [8]. Further, the Potency result in [9] and in [6] was “inactive” in each case.

For the compound `COC(=O)[C@H]1[C@H]2C[C@@H]3c4[nH]c5cc(OC)ccc5c4CCN3C[C@H]2C[C@@H](OC(=O)c2cc(OC)c(OC)c(OC)c2)[C@@H]1OC`, the results for the Potency in assay [1] and in assay [3] were 17.9 µM (active) and 22.5 µM (active), respectively. Further, the Potency entry in [9], in assay [5] and in assay [8] was “inactive” each time.

In the case of `CCC(C)(Oc1ccc(C2(c3ccc(OC(C)(CC)C(=O)O)cc3)CCCCC2)cc1)C(=O)O` (centres undefined), the Potency result in assay [1], in assay [2], in assay [4], in assay [5] and in [8] was “inactive” in each case.

As for `Cc1occc(=O)c1OC(=O)C(C)C`, the Potency entry in [1], in assay [9], in [5], in assay [6] and in assay [8] was “inactive” throughout.

As for `CCCCCCCCCCCC[N+](C)(C)C`, the Potency in assay [1] was 54.9 µM (active) and 15.5 µM (active); in [8], 49 µM (active) and 21.9 µM (active). For the same compound, the Potency entry in assay [2], in assay [3], in [4] and in assay [5] was “inactive” throughout.

With `CC[C@@H](N)CO`, the Potency entry in [1], in assay [9], in assay [5], in assay [6] and in assay [8] was “inactive” in each case.

On to `c1ccc2cc3c(ccc4ccccc43)cc2c1`, for which the Potency result in [1], in [2], in [3], in [4], in assay [5] and in assay [6] was “inactive” each time. The Potency entry in [8] was “inactive”.

With `O=C1CC2(CCCC2)CC(=O)N1CCCCN1CCN(c2ncccn2)CC1`, the Potency result in assay [1], in [2], in assay [4], in assay [5], in [6] and in assay [8] was “inactive” throughout. The Potency in assay [3] was 24.5 µM (active) and inactive.

For `c1ccc2n[nH]nc2c1`, the Potency result in assay [1] was “inactive and 38.9 µM (active)”; in [8] it was “inactive and 38.9 µM (active)”. Moreover, the Potency entry in assay [9], in [3] and in assay [5] was “inactive” in each case.

`O=C(OCc1ccccc1)c1ccc(O)cc1`: the Potency result in assay [1], in assay [2], in assay [3], in assay [4], in assay [5] and in assay [8] was “inactive” each time.

For the compound `CC1=CC(=O)c2ccccc2C1=O`, the Potency in [1] is 19.5 µM (active); in assay [9], 33.5 µM (active); in assay [3] it was 24.5 µM (active); in assay [8], 17.4 µM (active) and 11.9 µM (active).

For the compound `Cc1cc(OCCOCC[N+](C)(C)Cc2ccccc2)ccc1C(C)(C)CC(C)(C)C`, the Potency is 19.4 µM (active) in assay [1]; 54.6 µM (active) in assay [2]; 54.6 µM (active) and 29.8 µM (active) in [5]; 17.3 µM (active) and 26.6 µM (active) in assay [8]. Moreover, the Potency result in [4] is “inactive”.

As for `Nc1nc2ccccc2[nH]1`, the Potency entry in assay [1], in assay [2], in [3], in [4], in assay [5] and in assay [6] was “inactive” throughout. The Potency result in assay [7] and in assay [8] was “inactive” in each case.

With `Oc1c(Cl)cc(Cl)c(Cl)c1Cc1c(O)c(Cl)cc(Cl)c1Cl`, the Potency in assay [1] is 38.8 µM (active) and 24.5 µM (active); in [3] it was 21.8 µM (active) and 24.5 µM (active); in [5], 48.9 µM (active); in assay [8], 24.5 µM (active) and 21.9 µM (active) and 2.66 µM (active). Besides, the Potency entry in assay [4] is “inactive”.

Turning to `CN(C)c1ccc2nc3ccc(=[N+](C)C)cc-3sc2c1`, the Potency was 49 µM (active) and inactive in assay [1]; 8.37 µM (active) and 21.9 µM (active) and 8.41 µM (active) in [2]; 21 µM (active) and 49 µM (active) in assay [5]; 49 µM (active) and 2.98 µM (active) in assay [8]. The Potency result in [4] is “inactive”.

As for `CO[Si](OC)(OC)c1ccccc1`, the Potency result in assay [1], in assay [9], in [3], in assay [5], in assay [7] and in [8] was “inactive” each time.

Regarding `CCCN[C@H]1CCc2nc(N)sc2C1`, the Potency result in assay [1], in assay [3], in assay [5], in assay [6], in [7] and in assay [8] was “inactive” throughout.

As to `C=CC(=O)OCCCCCCOC(=O)C=C`, the Potency entry in assay [1], in assay [2], in [3] and in assay [5] was “inactive” each time. Also, the Potency in assay [8] is 44.2 µM (active) and inactive.

Regarding `Cc1c(O)cccc1C(=O)N[C@@H](CSc1ccccc1)[C@H](O)CN1C[C@H]2CCCC[C@H]2C[C@H]1C(=O)NC(C)(C)C`, the Potency in assay [1] is 15.1 µM (active) and 23.7 µM (active); in assay [3], 6.74 µM (active) and 26.6 µM (active); in assay [5], 19 µM (active) and 26.6 µM (active); in assay [8] it was 15.1 µM (active) and 26.6 µM (active). The Potency result in assay [4] was “inactive”.

`CCCCCCCCCCCCc1ccccc1O`: the Potency in assay [1] was 24.2 µM (active) and 21.9 µM (active); in assay [2], 49 µM (active); in assay [3], 17.2 µM (active) and 30.9 µM (active); in assay [5], 43.1 µM (active) and 43.6 µM (active); in [8] it was 10.8 µM (active) and 19.5 µM (active).

As for `N[C@@H]1CONC1=O`, the Potency entry in assay [1], in assay [2], in [3], in [4], in assay [5] and in assay [6] was “inactive” in each case. Moreover, the Potency result in assay [7] and in assay [8] was “inactive” in each case.

As to `O=Nc1ccc(Nc2ccccc2)cc1`, the Potency is 49 µM (active) in [1]; 30.9 µM (active) in assay [9]; 55.3 µM (active) and 54.9 µM (active) in assay [3]; 39.1 µM (active) in [5]; 17.5 µM (active) and 49 µM (active) in assay [8]. In assay [6], the Potency entry is “inactive”.

Turning to `O=C(O)CCc1ccccc1`, the Potency entry in assay [1], in assay [9], in assay [3], in [5], in [6] and in assay [8] was “inactive” in each case.

Take `CCc1ccc(C(c2ccc(CC)cc2)C(Cl)Cl)cc1`: the Potency entry in assay [1], in assay [9], in assay [4], in assay [5], in assay [6] and in assay [8] was “inactive” each time.

Consider `CC(=O)OCC1=C(C(=O)O)N2C(=O)[C@@H](NC(=O)Cc3cccs3)[C@H]2SC1`, for which the Potency entry in [1], in assay [2], in assay [3], in assay [4], in [5] and in [6] was “inactive” in each case. Further, the Potency entry in assay [8] is “inactive”.

As for `Cc1cc(Cc2cc(C)cc(C(C)(C)C)c2O)c(O)c(C(C)(C)C)c1`, the Potency in assay [1] is 13.9 µM (active) and 15.5 µM (active); in assay [3], 21.9 µM (active); in [8] it was 9.82 µM (active) and 13.8 µM (active). Moreover, the Potency result in [4], in assay [5] and in [6] was “inactive” in each case.

`NCCCCCC(=O)O`: the Potency result in assay [1], in assay [2], in assay [3], in assay [4], in assay [5] and in [6] was “inactive” in each case. The Potency result in assay [8] is “inactive”.

In the case of `Nc1cc(S(=O)(=O)O)cc2cc(S(=O)(=O)O)cc(O)c12`, the Potency entry in assay [1], in assay [2], in assay [4], in [5] and in assay [8] was “inactive” each time. In assay [6], the Potency was 24.4 µM (active).
